One assay relates to W2. The assay is described as follows: qHTS profiling for inhibitors of Plasmodium falciparum proliferation (AID 504749). The following applies: P. falciparum in erythrocytes, SYBR Green DNA, 72 h; series mostly up to 28.7 µM. In outline:
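Three-day growth assay of blood-stage parasites in erythrocytes (0.3% parasitemia, 2.5% hematocrit) at 37 C, 5% CO2, quantified by SYBR Green DNA staining after overnight detergent lysis.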

A further assay has as its system CRL-7250. The assay is described as follows: Cytotoxic Profiling of Annotated Libraries Using Quantitative High-Throughput Screening (AID 1296008). On max response: on the % scale 0 is the no-effect control and ±100 the full control effect. As to conditions: Five cell lines viability, CellTiter-Glo ATP luminescence, 48-72 h; max response: stronger effect = lower value. In outline: (§1)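 Cytotoxicity was measured as CellTiter-Glo ATP luminescence, read after 10 min at room temperature. Compound treatment of the cells lasted 48 or 72 hr at 37 degrees Celsius in a qHTS format.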
(In ATP-based viability assays light output follows the ATP content of the culture.)

The next assay relates to HEK293. Described as above. The following applies: Five cell lines viability, CellTiter-Glo ATP luminescence, 48-72 h; max response: stronger effect = lower value. An outline of the steps: as §1
Assay [1] has as its system HaCat. Described as above. The following applies: Five cell lines viability, CellTiter-Glo ATP luminescence, 48-72 h; max response: stronger effect = lower value. An outline of the steps: as §1
The test system of the next assay is KB-3-1. The description is as above. As to conditions: Five cell lines viability, CellTiter-Glo ATP luminescence, 48-72 h; max response: stronger effect = lower value. In outline: as §1
Another assay relates to NIH3T3. The description is as above. The following applies: Five cell lines viability, CellTiter-Glo ATP luminescence, 48-72 h; max response: stronger effect = lower value. An outline of the steps:
as §1

In assay [2] the test system is HACAT. As to the kind of experiment: qHTS assay to identify novel small-molecules to repurpose for Merkel cell carcinoma treatment (AID 1296009). As to conditions: MCC and control cell lines, CellTiter-Glo viability, 72 h; at 44.8 µM (top of the series) unless noted. An outline of the steps: (§2)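 After compound transfer in DMSO, plates were kept 72 hr at 37 degree celsius. Luminescent ATP signal from CellTiter-Glo served as viability measure, normalized against DMSO and no-cell controls.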

The test system of a further assay is MCC-13. The assay is described as above. The following applies: MCC and control cell lines, CellTiter-Glo viability, 72 h; series mostly up to 46 µM. In outline: as §2
A further assay has as its system MCC-26. The assay is described as above. The following applies: MCC and control cell lines, CellTiter-Glo viability, 72 h; series mostly up to 46 µM. In outline:
as §2

The test system of the next assay is HEK293T. Described as above. The following applies: MCC and control cell lines, CellTiter-Glo viability, 72 h; at 44.8 µM (top of the series) unless noted. An outline of the steps:
as §2

Consider 14 molecules from PubChem BioAssay (NCATS).

“And” between values parts separate entries of the source, which are not always exact repeats. Identical values can stand only once. Results filed as inconclusive are left out. Where a structure was tested more than once in an assay, its records may differ in their call. A number with no mark means an inactive call. The source made the active and inactive calls. The call rests on the fitted dose curve; in most records, active means well fitted inhibition curve with a large enough effect; inconclusive means small, poorly fitted or top-dose-only effect; inactive means flat fitted curve, though single readings scatter. Peptide text beside a SMILES is read from it.
Further: nearly all actives have a fitted effect of over 60% in size.
Potency means the concentration at half of the fitted maximal effect.

Turning to `CN(c1nccc(=O)[nH]1)C1CCN(c2nc3ccccc3n2Cc2ccc(F)cc2)CC1`, the Potency in the assay with W2 was 12 µM (active). Also, the max response in the assay on CRL-7250 is -35.3% and -24.5%; in the assay on HEK293, -109% and 0.851% and -12.1%; with HaCat [1] it was 0.328%; in the assay on KB-3-1, 1.53%; in the assay on NIH3T3, 0.52% and 4.28%. Besides, the molecule was called inactive with CRL-7250, in the assay with HaCat [1], with KB-3-1, in the assay on NIH3T3 and with HACAT [2]. Also, the Potency entry with MCC-13 and with MCC-26 was “inactive” throughout.

For `CN(C)c1ccc(O)c2c1C[C@H]1C[C@H]3[C@H](N(C)C)C(=O)C(C(N)=O)=C(O)[C@@]3(O)C(=O)C1=C2O`, the max response was -30% with CRL-7250; -11.2% in the assay on HEK293; 5.11% and -5.52% and -6.53% with KB-3-1; -2.91% in the assay on NIH3T3. Moreover, the result with CRL-7250, with HaCat [1], with NIH3T3 and with HACAT [2] was inactive. Moreover, the Potency entry in the assay on MCC-13 and in the assay with MCC-26 was “inactive” throughout.

For `Cc1cccc(CN2CCN(C(c3ccccc3)c3ccc(Cl)cc3)CC2)c1` (configuration not stated), the max response with CRL-7250 was -2.17%; in the assay with KB-3-1, 8.45% and -5.16%; in the assay with NIH3T3, 3.98% and 1.14%. Further, the call in the assay on CRL-7250, in the assay with HaCat [1] and in the assay on HACAT [2] was inactive. For the same molecule, the Potency result with MCC-13 and in the assay with MCC-26 was “inactive” throughout.

Consider `CCC[C@@H]1C[C@@H](C(=O)N[C@@H]([C@H]2O[C@H](SC)[C@H](O)[C@@H](O)[C@H]2O)[C@@H](C)O)N(C)C1`, for which the Potency with W2 is 0.338 µM (active). Also, the max response with CRL-7250 is -16.2%; with HEK293, -5.82% and -16.1%; in the assay on HaCat [1], -11.9% and -14%; in the assay on NIH3T3, -4.88% and -7.89%. Also, the result with CRL-7250 was inactive. Besides, the Potency entry with MCC-13 and in the assay on MCC-26 was “inactive” throughout.

For `Clc1ccc(C(Cn2ccnc2)OCc2ccc(Sc3ccccc3)cc2)c(Cl)c1` (configuration not stated), the max response was -3.19% in the assay on CRL-7250, -18.4% in the assay with KB-3-1 and -3.29% in the assay on NIH3T3. For the same molecule, the molecule was classed as inactive in the assay with CRL-7250, with HEK293, in the assay with HaCat [1], in the assay with NIH3T3, with HACAT [2] and in the assay on HEK293T. Besides, in the assay with HEK293, the Potency was 26.4 µM (active). Further, the Potency result with MCC-13 and in the assay on MCC-26 was “inactive” in each case.

For `CCN(CC)C(=S)SSC(=S)N(CC)CC`, the Potency is 0.105 µM (active) in the assay with CRL-7250; 59 nM (active) and 313 nM (active) and 841 nM (active) with HEK293; 11.1 µM (active) in the assay on HaCat [1]; 0.0833 µM (active) with KB-3-1; 2.09 µM (active) and 111 nM (active) and 944 nM (active) with MCC-13; 1.48 µM (active) and 596 nM (active) in the assay on MCC-26. Also, the result in the assay on CRL-7250 was inactive. Further, the max response in the assay with KB-3-1 is 0.882% and 32.2%.

As to `COC(=O)N[C@H](C(=O)N[C@@H](Cc1ccccc1)[C@@H](O)CN(Cc1ccc(-c2ccccn2)cc1)NC(=O)[C@@H](NC(=O)OC)C(C)(C)C)C(C)(C)C`, the max response with CRL-7250 was -0.779%; in the assay on HEK293 it was -5.2%; with HaCat [1] it was -5.76%; with KB-3-1 it was 5.51% and -5.77%; in the assay with NIH3T3, 0.751% and -1.44%. In addition, the call in the assay on HEK293, in the assay with HaCat [1], in the assay with HACAT [2] and with HEK293T was inactive. Further, the Potency result in the assay on MCC-13 and in the assay on MCC-26 was “inactive” throughout.

On to `Cc1cc2cc3c(C)cc(=O)oc3c(C)c2o1`, for which the Potency entry in the assay on W2, in the assay on MCC-13 and in the assay with MCC-26 was “inactive” throughout. Also, the max response in the assay on CRL-7250 is 4.53% and -2.29%; in the assay with HEK293, -0.492%; with HaCat [1], -8.67%; in the assay with KB-3-1, -3.63%; with NIH3T3, -1.93%. Also, the molecule was called inactive in the assay with HEK293, in the assay with HaCat [1], with KB-3-1, in the assay on NIH3T3, in the assay with HACAT [2] and with HEK293T.

Take `Cc1cc2c(s1)Nc1ccccc1N=C2N1CCN(C)CC1`: the molecule was called inactive in the assay with CRL-7250, with HEK293, with HaCat [1], in the assay with KB-3-1, with NIH3T3 and with HACAT [2]. For the same molecule, in the assay on HEK293T, the molecule was classed as inactive. Besides, the max response is 0.773% in the assay on HEK293; -13.9% in the assay on HaCat [1]; 7.18% and 6.8% in the assay with KB-3-1. The Potency entry in the assay on MCC-13 and with MCC-26 was “inactive” throughout.

`COC(=O)[C@H](Cc1ccccc1)NC(=O)[C@@H](N)CC(=O)O` (H-Asp-Phe-OMe): the Potency result with W2, with MCC-13 and in the assay on MCC-26 was “inactive” in each case. Further, the max response is 3.9% in the assay with CRL-7250; -5.62% and -7.54% in the assay with HEK293; 0.0507% and -16.9% in the assay on HaCat [1]; 0.426% and 2.8% and -6.99% in the assay with KB-3-1; -5.4% and -2.3% in the assay with NIH3T3. Moreover, the result with CRL-7250 was inactive.

Consider `Cc1c(C(=O)NN2CCCCC2)nn(-c2ccc(Cl)cc2Cl)c1-c1ccc(Cl)cc1`, for which the figures for the Potency in the assay with W2 and in the assay with HEK293 were 6.75 µM (active) and 26.4 µM (active), respectively. The max response was -1.95% with CRL-7250, -25.1% in the assay with KB-3-1 and 0.216% in the assay on NIH3T3. The outcome in the assay with CRL-7250, in the assay on HaCat [1], with NIH3T3 and with HACAT [2] was inactive. The Potency entry in the assay with MCC-13 and in the assay with MCC-26 was “inactive” each time.

Consider `Clc1ccc(C(Cn2ccnc2)OCc2ccsc2Cl)c(Cl)c1` (configuration not stated), for which the Potency in the assay with W2 was 1.69 µM (active). The max response in the assay with CRL-7250 is 1.94%; with HaCat [1], -18.6% and -23.1%; with KB-3-1, -26.3% and -17.4%. In addition, the outcome with CRL-7250 was inactive. The Potency entry with MCC-13 and with MCC-26 was “inactive” each time.

Regarding `CC(=O)Nc1ccc(O)cc1`, the max response in the assay on CRL-7250 is -5.95%; in the assay on HEK293 it was 1.48%; in the assay on HaCat [1], -8.57%; with KB-3-1, 23.8% and 2.6%; in the assay on NIH3T3, -5.84%. Further, the call in the assay on CRL-7250, in the assay on HEK293, in the assay with HaCat [1], in the assay with NIH3T3, with HACAT [2] and in the assay with HEK293T was inactive. Moreover, the Potency entry with MCC-13 and with MCC-26 was “inactive” in each case.

`Cn1c(NCCN(CCO)CCCc2ccc([N+](=O)[O-])cc2)cc(=O)n(C)c1=O`: the max response is -8.35% in the assay with CRL-7250; 0.714% in the assay with HaCat [1]; 3.71% and -8.99% in the assay on KB-3-1; 4.21% and -8.98% in the assay with NIH3T3. The outcome with CRL-7250, in the assay with HEK293, in the assay on HaCat [1], in the assay on HACAT [2] and in the assay on HEK293T was inactive. Moreover, the Potency result in the assay on MCC-13 and in the assay on MCC-26 was “inactive” in each case.
